Rows were chosen to be rich in hits. Some 3.4% of all compounds tested hit in one or more screens of this group.
FBW7 activator: human FBW7 E3 ligase activation, primary screen; Q969H0; AlphaScreen FBW7–phospho-cyclin E peptide binding, activator screen; normalized activity (activation), % at 26.1 µM; hit rate 0.13% among 650,000; AID 1259310; in the data active means normalized activity above about 1.9%;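 further: purified mutant Fbw7 with reduced substrate affinity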
GPR151 ag: activators of human GPR151. Q8TDV0. PathHunter beta-arrestin GPR151 cells, luminescence. activation, % at 11.2 µM. hit rate 1% among 650,000. AID 1508602; in the data active means activation above about 4.9%;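 further: 0% = median of compound wells and 100% = cells with positive control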
Target sequence (Q8TDV0 whole entry, looked up): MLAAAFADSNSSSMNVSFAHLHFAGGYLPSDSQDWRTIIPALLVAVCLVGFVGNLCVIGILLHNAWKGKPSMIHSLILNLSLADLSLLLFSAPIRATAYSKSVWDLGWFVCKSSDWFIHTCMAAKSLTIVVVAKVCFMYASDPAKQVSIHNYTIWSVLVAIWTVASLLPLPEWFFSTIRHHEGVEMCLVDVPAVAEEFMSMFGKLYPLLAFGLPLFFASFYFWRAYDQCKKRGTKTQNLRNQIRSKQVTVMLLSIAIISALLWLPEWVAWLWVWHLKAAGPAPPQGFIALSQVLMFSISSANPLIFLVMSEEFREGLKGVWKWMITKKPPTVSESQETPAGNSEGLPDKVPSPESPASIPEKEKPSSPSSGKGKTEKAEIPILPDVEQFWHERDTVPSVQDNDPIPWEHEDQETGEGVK
MITF primary: inhibitors of human MITF; hit rate 0.91% among 650,000; AID 1259374; AlphaScreen MITF homodimerization, bead proximity signal; inhibition, % at 2.6 µM; O75030; in the data active means inhibition above about 50%;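 further: 0% = vehicle wells with protein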
TEAD-YAP inh: TEAD-YAP interaction inhibition. hit rate 1.4% among 640,000. inhibition, % at 9.12 µM. HEK-TIYL cells, TEAD-Gal4/YAP UAS-luciferase luminescence. AID 1259422; in the data active means inhibition above about 32%;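 further: 0% = median of test compound wells and 100% = reference inhibitor wells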
GPR151 conf act: confirmation of human GPR151 activators; shares compounds with GPR151 ag; GPR151 PathHunter beta-arrestin cells, luminescence, 90 min; % of EA-reagent control over plate median; activation, % at 11.2 µM; 6,700 tested, under 10 active; AID 1508609;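 active means mean percent activation across replicates above the confirmation screen cutoff of 4.91%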
GPR119 counter: GPR119 activation, counter-screen for GPR151 activators; GPR119 PathHunter beta-arrestin cells, luminescence, 90 min; 0 = compound-well median, 100 = enzyme-acceptor control; AID 1508611; hit rate 0.3% among 6,700; shares compounds with GPR151 ag; activation, % at 11.2 µM;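 active means mean percent activation in the counterscreen above 29.09%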;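 further: counterscreen on off-target GPR119 to flag nonselective hits from the GPR151 activator screen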
Active calls of the source: *; · = not tested or not shown; ! = a repeat was not active.

SMILES	FBW7 activator	GPR151 ag	MITF primary	TEAD-YAP inh	GPR151 conf act	GPR119 counter
Cc1ccc(CN2CCNC(=O)C2CC(=O)N2CCN(Cc3csc(C)n3)CC2)o1 (stereo not drawn)	0	5.1*	-4	2	0	2
CN(C)CCNCCOCCOc1ccccc1-c1ccccc1	0	-1	0	5	·	·
CN1CCCc2cc(CN3CCC4(CC3)CC4C(=O)Nc3ccc4c(c3)OCO4)ccc21 (stereo not drawn)	0	4.9*	-2	-1	0	-6
O=C(Cc1cn(-c2ccc(N3CCOCC3)nn2)c2ccccc12)NCCN1CCOCC1	0	-2	-5	-26	·	·
O=C(CN1c2cccc3cccc(c23)S1(=O)=O)Nc1ccc(F)c(F)c1	0	0	-5	-8	·	·
CC(=O)Nc1ccc(NC(=S)NC(=O)c2ccccc2[N+](=O)[O-])cc1	0	6.4*	-21	-20	0	16
Cc1cc(N(C)C)nc(NCCNC(=O)/C=C/c2ccccc2)n1	0	5.7*	13	19	0	-7
COC(=O)C(C)NC(=O)C(Cc1c[nH]c2ccccc12)NC(C)=O (stereo not drawn)	1	0	2	5	·	·
O=C(C1CCC(Cn2c(=S)[nH]c3ccccc3c2=O)CC1)N1CCc2ccccc2C1 (stereo not drawn)	0	2	-2	2	·	·
CSCC(=O)NCC1Cc2cc(F)cc(-c3ccc(C(C)=O)s3)c2O1 (stereo not drawn)	0	-1	3	4	·	·
O=C(CN1C(=O)c2cccc([N+](=O)[O-])c2C1=O)OCc1ccc(C(=O)c2ccccc2)cc1	1	4	4	-4	·	·
Cn1nc(C(=O)NCc2ccc(F)cc2)c2c1-c1ccccc1OC2	0	12*	-6	-10	1	-1
Cc1c(Cl)cccc1NC(=O)CSc1nccc(=O)[nH]1	0	5.3*	6	11	0	10
COC(=O)c1cc(-c2c(C)nn(-c3ccccc3)c2C)n[nH]1	0	0	-13	-21	·	·
OCCC1CCCCN1c1ccnc2c(-c3ccoc3)cnn12 (stereo not drawn)	0	1	-3	-9	·	·
Cc1ccc(NC(=O)C2CCCN2c2nn3c(=O)cc(C)nc3s2)c(Cl)c1 (stereo not drawn)	0	5.0*	6	3	0	-5
CCn1c2ccccc2c2cc(/C=N/n3cn[nH]c3=S)ccc21	0	5.0*	8	22	-1	-8
CC(=O)C1C2=C(CC(C)(C)CC2=O)OC2=C1C(=O)CC(C)(C)C2	0	6.7*	3	-12	0	-4
CCOC(=O)/C(N=Nc1ccc(SC(F)F)cc1)=C(\C)O	0	-2	2	-15	·	·
Cc1ccccc1NC(=O)CSc1nnc2n(-c3ccccc3)c(=O)c3ccccc3n12	0	1	-2	5	·	·
CCOc1ccc(C(=O)Nc2ccc(S(=O)(=O)NC(C)(C)C)cc2)cc1OCC	0	5.9*	24	2	1	-4
Cc1cc(C)c2c3c(sc2n1)C(=O)N(c1ccc(F)cc1)CC(=O)N3	0	5.6*	4	2	0	-1
Cc1oc2c(cc(NS(=O)(=O)c3ccccc3)c3ccccc32)c1C(=O)OCc1ccccc1	0	-2	-10	-19	·	·
CCOC(=O)CCc1c(C)nc2nc(CNC(=O)c3ccccc3)nn2c1C	0	5.2*	-7	0	0	-2
C=CCn1c(SCc2ccc(OC)c([N+](=O)[O-])c2)nnc1-c1cccc(Br)c1	0	5.0*	-18	-8	0	-4
SMILES	FBW7 activator	GPR151 ag	MITF primary	TEAD-YAP inh	GPR151 conf act	GPR119 counter
O=C1N(C2Cc3ccccc3C2)C[C@@H]2C[C@@H](c3ccc4nsnc4c3)N3CCC[C@@]123	1	9.4*	-5	-27	1	-3
Clc1cc2nc(-c3ccco3)c(-c3ccco3)nc2cc1Cl	0	-1	21	-3	·	·
CCN(c1ccccc1)S(=O)(=O)c1ccc(=O)[nH]c1	1	6.3*	13	10	-1	-3
CCC(C)C1N=C2c3ccccc3N=C(SCc3cccc(F)c3)N2C1=O (stereo not drawn)	0	5.2*	11	-19	1	8
COc1ccnc(Cn2nc(C)c3cccn3c2=O)c1OC	0	6.1*	10	9	0	-8
CCOC(=O)c1cccc(C(=O)Nc2ccccc2C(=O)OC)n1	0	-2	21	1	·	·
CCCN=C1CC(C)(C)C(C(=O)OC)C(O)=C1C(=O)CCC (stereo not drawn)	0	-2	10	-5	·	·
COC(=O)CNS(=O)(=O)c1ccc(F)cc1	0	5	0	4	·	·
O=C(CC1(O)C(=O)N(C/C=C/c2ccccc2)c2ccccc21)c1cccs1 (stereo not drawn)	0	1	-2	4	·	·
COc1cc(Nc2nc(NCCN3CCOCC3)c3ncn(CCN4CCCC4=O)c3n2)cc(OC)c1OC	0	5.7*	17	0	2	4
CCOC(=O)c1ccc(Nc2nc(-c3cc4cc(Cl)ccc4oc3=O)cs2)cc1	0	1	2	-8	·	·
COCCn1c(C)cc(/C=C2/C(=O)NC(=O)N(C3CCCCC3)C2=O)c1C	0	7.0*	8	9	-1	-12
COCCCNC(=O)CC(NS(=O)(=O)c1ccc(F)cc1)c1cccc(OC)c1OC (stereo not drawn)	0	2	0	6	·	·
COc1ccc(/C(N)=N/OC(=O)c2cc(Cl)ccc2OC)cc1	0	6.8*	7	7	0	-1
CC(=C/c1ccccc1)/C=N/NC(=O)c1ccccn1	0	-3	19	-7	·	·
Cc1ccccc1C(=O)On1c(-c2ccc(Cl)c([N+](=O)[O-])c2)nc2ccccc2c1=O	0	5.8*	4	12	0	9
O=C(CCc1ccccc1)N1CCc2c(nc(N3CCCC3)[nH]c2=O)C1	0	4	13	2	·	·
CC1=C(C(=O)OCCc2ccccc2)C(c2ccccc2F)C2=C(CC(c3cccs3)CC2=O)N1 (stereo not drawn)	0	-1	2	-9	·	·
O=C(c1nn2c(C(F)(F)F)cc(-c3ccco3)nc2c1Cl)N1CCCCCC1	0	0	22	3	·	·
Cc1cc(Cl)ccc1NC(=O)CCc1ccc(S(=O)(=O)NCC(C)C)cc1	·	3	·	·	·	·
O=C(Nc1ccc(-c2cn[nH]c2)cc1OCCN1CCCC1)OCc1ccccc1	0	-1	3	-2	·	·
CCCOC(=O)c1ccc(NC(=O)c2ccc(F)cc2)cc1	0	-1	-8	-5	·	·
COc1cccc(CNC(=O)C2CCN(C(=O)N3CCOc4ccccc43)CC2)c1	0	-2	-5	-2	·	·
COc1ccc(-c2nc(C(=O)N3CCN(C)CC3)sc2-c2ccc(OC)cc2)cc1	0	6.7*!	7	·	2	6

Screening data from PubChem.
